Consider seven sequences from article PMC8384837, “Expanding the binding specificity for RNA recognition by a PUF domain”.

What all share (assay): yeast three-hybrid, YBZ-1, SC-Leu-His + 0.5 mM 3-AT, 4 days
Settings in all cases: tags: N-Gal4 AD-HA kept; label: inside an RPR1-promoter hybrid RNA with tandem MS2 sites; ssRNA

The target of experiment [1] is PUM1 PUF domain R1-HKR (Homo sapiens, UniProt Q14671 828-1176, S863H;R864K;Q867R). The essentials: (§1)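 The interaction score is the log change in how often each variant appears, from input to selection. Frequencies came from PCR-amplified, Illumina-sequenced repeat regions of Pumilio-1 PUF domain libraries grown in strain YBZ-1 (LexA–MS2 coat fusion, HIS3 reporter) alongside matching RNA elements. Input plates were SC-Leu and selection plates were SC-Leu-His + 0.5 mM 3-AT, each for four days, and the log2 calculation used a pseudocount of 1 where a variant was absent.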

In experiment [2] the target is PUM1 PUF domain R1-TLE (Homo sapiens, UniProt Q14671 828-1176, S863T;R864L;Q867E). A digest of the protocol: as §1
The target of experiment [3] is PUM1 PUF domain R1-KMR (Homo sapiens, UniProt Q14671 828-1176, S863K;R864M;Q867R). The essentials: as §1
Experiment [4] deals with PUM1 PUF domain R4-GWP (Homo sapiens, UniProt Q14671 828-1176, N971G;H972W;Q975P). The essentials:
as §1

Experiment [5] has as its target PUM1 PUF domain R3-GYV (Homo sapiens, UniProt Q14671 828-1176, C935G;R936Y;Q939V). A digest of the protocol:
as §1

In experiment [6] the target is T1, PUM1 PUF domain R6-MFS (Homo sapiens, UniProt Q14671 828-1176, N1043M;Y1044F;Q1047S).
T1 sequence: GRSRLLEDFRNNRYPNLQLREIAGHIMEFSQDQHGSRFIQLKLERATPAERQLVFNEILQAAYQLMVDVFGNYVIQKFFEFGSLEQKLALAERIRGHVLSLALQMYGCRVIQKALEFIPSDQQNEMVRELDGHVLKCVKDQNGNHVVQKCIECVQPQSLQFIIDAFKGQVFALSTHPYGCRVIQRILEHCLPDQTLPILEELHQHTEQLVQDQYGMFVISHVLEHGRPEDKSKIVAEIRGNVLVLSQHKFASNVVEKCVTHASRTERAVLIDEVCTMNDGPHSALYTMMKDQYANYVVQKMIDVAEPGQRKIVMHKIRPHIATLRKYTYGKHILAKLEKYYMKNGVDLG
The essentials: as §1

For experiment [7], the target named is PUM1 PUF domain R8-HYR (Homo sapiens, UniProt Q14671 828-1176, N1122H;Q1126R). The essentials:
as §1

The target of experiment [8] is PUM1 PUF domain R8-KWV (Homo sapiens, UniProt Q14671 828-1176, N1122K;Y1123W;Q1126V). A digest of the protocol:
as §1

The target of experiment [9] is PUM1 PUF domain R4-APN (Homo sapiens, UniProt Q14671 828-1176, N971A;H972P;Q975N). A digest of the protocol: as §1
The target of experiment [10] is PUM1 PUF domain R7-KSS (Homo sapiens, UniProt Q14671 828-1176, S1079K;N1080S;E1083S). The essentials:
as §1

Experiment [11] addresses PUM1 PUF domain R7-KRA (Homo sapiens, UniProt Q14671 828-1176, S1079K;N1080R;E1083A). The essentials: as §1
In experiment [12] the target is PUM1 PUF domain R7-RCK (Homo sapiens, UniProt Q14671 828-1176, S1079R;N1080C;E1083K). A digest of the protocol:
as §1

For experiment [13], the target named is PUM1 PUF domain R2-LWD (Homo sapiens, UniProt Q14671 828-1176, N899L;Y900W;Q903D). A digest of the protocol: as §1
In experiment [14] the target is PUM1 PUF domain R7-GCL (Homo sapiens, UniProt Q14671 828-1176, S1079G;N1080C;E1083L). A digest of the protocol: as §1
For experiment [15], the target named is PUM1 PUF domain R1-RQE (Homo sapiens, UniProt Q14671 828-1176, S863R;R864Q;Q867E). A digest of the protocol: as §1
Experiment [16] has as its target PUM1 PUF domain R1-KCT (Homo sapiens, UniProt Q14671 828-1176, S863K;R864C;Q867T). A digest of the protocol:
as §1

Turning to “GGCUAGAACUAGUGGAUCCCCCGGCGCCCGGCGGCUCGAGCCCGGGUAAGUGUAAAUUGUCUGCAUGCCGCCGGGCGCCAUGCCUGCAGGUCGACUCUAGAAAACAUG”, the binding signal in [1] was 3.25 log2 enrichment (interaction score); in experiment [2], 4.15 log2 enrichment (interaction score); in experiment [3], 6.29 log2 enrichment (interaction score).
Take “GGCUAGAACUAGUGGAUCCCCCGGCGCCCGGCGGCUCGAGCCCGGGUAAGUGUAAAUAGUCUGCAUGCCGCCGGGCGCCAUGCCUGCAGGUCGACUCUAGAAAACAUG”: the binding signal is 6.31 log2 enrichment (interaction score) in experiment [4]; 3.26 log2 enrichment (interaction score) in [5]; 3 log2 enrichment (interaction score) in experiment [6]; 2.29 log2 enrichment (interaction score) in experiment [7]; 5.94 log2 enrichment (interaction score) in experiment [8]; 4.29 log2 enrichment (interaction score) in experiment [9].
Consider “GGCUAGAACUAGUGGAUCCCCCGGCGCCCGGCGGCUCGAGCCCGGGUAAGUCUAAAUAGUCUGCAUGCCGCCGGGCGCCAUGCCUGCAGGUCGACUCUAGAAAACAUG”, for which the values for the binding signal in [10], in [11] and in [12] were 2.54 log2 enrichment (interaction score), 5.25 log2 enrichment (interaction score) and 4.15 log2 enrichment (interaction score), respectively.
Regarding “GGCUAGAACUAGUGGAUCCCCCGGCGCCCGGCGGCUCGAGCCCGGGUAAGUGUAAAAAGUCUGCAUGCCGCCGGGCGCCAUGCCUGCAGGUCGACUCUAGAAAACAUG”, the binding signal in [13] was 5.97 log2 enrichment (interaction score).
As to “GGCUAGAACUAGUGGAUCCCCCGGCGCCCGGCGGCUCGAGCCCGGGUAAGUUUAAAUAGUCUGCAUGCCGCCGGGCGCCAUGCCUGCAGGUCGACUCUAGAAAACAUG”, the binding signal in [14] was 2.65 log2 enrichment (interaction score); in experiment [10], 4.3 log2 enrichment (interaction score); in experiment [11], 3.25 log2 enrichment (interaction score).
Regarding “GGCUAGAACUAGUGGAUCCCCCGGCGCCCGGCGGCUCGAGCCCGGGUAAGUAUAAAUAGUCUGCAUGCCGCCGGGCGCCAUGCCUGCAGGUCGACUCUAGAAAACAUG”, the binding signal in experiment [12] is 2.31 log2 enrichment (interaction score).
As to “GGCUAGAACUAGUGGAUCCCCCGGCGCCCGGCGGCUCGAGCCCGGGUAAGUGUAAAUGGUCUGCAUGCCGCCGGGCGCCAUGCCUGCAGGUCGACUCUAGAAAACAUG”, the binding signal is 1.2 log2 enrichment (interaction score) in [15], 3.31 log2 enrichment (interaction score) in experiment [16] and 3.5 log2 enrichment (interaction score) in experiment [2].
